# Test results published in PubChem BioAssay (NCATS).
# A number with no mark means an inactive call. Inconclusive results are not listed. Calls of active or inactive are those of the source. Unless noted, calls follow the shape of the dose curve; as a rule, active = well fitted curve in either direction with a large enough effect (not every such curve was filed as active); inconclusive = small, poorly fitted or top-dose-only effect, or another doubt; inactive = flat fitted curve, though single readings scatter.
# What was measured:
# [1] = test system: HIV-1 nucleocapsid protein NCp7 (binding to TG oligonucleotide); test: HIV Nucleocapsid (AID 346; call rule not given here;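 also: potency is read from the fitted curve at half-maximal effect; potency is for inhibitors that block NC binding and lower polarization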); conditions: HIV-1 NC / fluorescein-TGTGTGTG probe, fluorescence polarization
# Outline: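 NCp7 100 nM + fluorescein TG4xF 10 nM; Hepes pH 7.5/250mM NaCl/1uM ZnCl2/0.004% PEG 20000; 1 hr RT; FP, 45 s exposure; oligo-only wells as negative control.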
# [2] = target: Cytochrome P450 3A4 (Homo sapiens) (UniProt P08684); test: qHTS Assay for Activators of Cytochrome P450 3A4 (AID 885; active = well fitted activation curve with a large enough effect; also: nearly all actives have a fitted effect of over 65% in size); conditions: recombinant CYP3A4, Luciferin-PPXE luminescence, 60 min; series mostly up to 57.1 µM
# Sequence of Cytochrome P450 3A4 (Homo sapiens) (P08684 whole entry, looked up): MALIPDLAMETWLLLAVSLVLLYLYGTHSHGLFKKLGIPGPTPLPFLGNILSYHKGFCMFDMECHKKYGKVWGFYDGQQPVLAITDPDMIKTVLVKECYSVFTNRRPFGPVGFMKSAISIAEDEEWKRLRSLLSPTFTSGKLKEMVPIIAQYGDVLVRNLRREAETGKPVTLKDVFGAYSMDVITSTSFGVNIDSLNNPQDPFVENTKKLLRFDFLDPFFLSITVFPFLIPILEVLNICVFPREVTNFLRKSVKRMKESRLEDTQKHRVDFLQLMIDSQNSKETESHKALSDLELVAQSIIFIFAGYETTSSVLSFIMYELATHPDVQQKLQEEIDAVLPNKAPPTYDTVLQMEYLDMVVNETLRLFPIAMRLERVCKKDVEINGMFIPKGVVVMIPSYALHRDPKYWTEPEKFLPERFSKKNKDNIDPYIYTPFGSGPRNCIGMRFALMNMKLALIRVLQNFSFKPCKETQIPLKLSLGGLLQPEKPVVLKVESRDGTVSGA
# Outline: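 20nM CYP3A4 + 25uM Luciferin-PPXE (=KM), 200mM KPO4; cpd 10 min RT; NADPH regen, 60 min RT; stop w/ detection buffer, 20 min; luminescence. Normalized to 57 uM ketoconazole.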
# [3] = target: Lysosomal acid glucosylceramidase (Homo sapiens) (UniProt P04062); test: Glucocerebrosidase-p2 (AID 348; in the data active = potency below about 10 µM; also: potency is read from the fitted curve at half-maximal effect); conditions: purified GBA, blue fluorogenic substrate, 40 min
# Sequence of Lysosomal acid glucosylceramidase (Homo sapiens) (P04062 whole entry, looked up): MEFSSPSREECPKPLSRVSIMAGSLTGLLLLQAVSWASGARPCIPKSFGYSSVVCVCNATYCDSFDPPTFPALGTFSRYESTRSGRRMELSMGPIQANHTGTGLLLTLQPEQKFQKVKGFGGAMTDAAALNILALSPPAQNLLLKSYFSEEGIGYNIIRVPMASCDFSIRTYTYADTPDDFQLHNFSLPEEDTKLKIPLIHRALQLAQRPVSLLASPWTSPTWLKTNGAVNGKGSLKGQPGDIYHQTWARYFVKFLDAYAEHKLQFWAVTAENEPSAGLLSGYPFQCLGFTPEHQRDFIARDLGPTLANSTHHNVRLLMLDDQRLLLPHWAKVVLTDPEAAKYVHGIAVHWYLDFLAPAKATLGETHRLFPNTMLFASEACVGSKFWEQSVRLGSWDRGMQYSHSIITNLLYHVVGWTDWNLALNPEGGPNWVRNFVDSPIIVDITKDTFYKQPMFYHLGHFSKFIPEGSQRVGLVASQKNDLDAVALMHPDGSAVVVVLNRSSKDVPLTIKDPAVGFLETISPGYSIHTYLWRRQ
# Outline: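 Compounds titrated from 0.6 nM upwards against 0.2 nM enzyme in pH 5.9 citric acid/KH2PO4, taurocholate, tween-20; blue fluorogenic substrate 80 uM, 40 min room temperature, stopped and read Ex 365/Em 440 for AC50.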
# [4] = AP1 Signaling Pathway (AID 357); conditions: ME-180 AP-1-bla reporter, EGF-induced, beta-lactamase ratio, 5 h; at 7.69 µM (top of the series) unless noted;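 also: ME-180 reporter cells stimulated with EGF at its EC50 level; % is scaled to controls: 0 for no effect and ±100 for the full control effect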
# Outline: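 Cells are seeded overnight, exposed to compound titrations and an EC50 level of EGF for 5 hours at 37 °C, then loaded with CCF4 dye for 2.5 hours. Beta-lactamase activity under the AP-1 element is read as a blue/green ratio.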
# [5] = target: Cytochrome P450 1A2 (Homo sapiens) (UniProt P05177); test: p450-cyp1a2 (AID 410; calls by dose curve; also: potency is read from the fitted curve at half-maximal effect;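 as to activity change, negative = inhibition: -100% = full effect of reference inhibitor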); conditions: recombinant CYP1A2, luciferin-ME demethylation, luminescence; series mostly up to 11.4 µM
# Sequence of Cytochrome P450 1A2 (Homo sapiens) (P05177 whole entry, looked up): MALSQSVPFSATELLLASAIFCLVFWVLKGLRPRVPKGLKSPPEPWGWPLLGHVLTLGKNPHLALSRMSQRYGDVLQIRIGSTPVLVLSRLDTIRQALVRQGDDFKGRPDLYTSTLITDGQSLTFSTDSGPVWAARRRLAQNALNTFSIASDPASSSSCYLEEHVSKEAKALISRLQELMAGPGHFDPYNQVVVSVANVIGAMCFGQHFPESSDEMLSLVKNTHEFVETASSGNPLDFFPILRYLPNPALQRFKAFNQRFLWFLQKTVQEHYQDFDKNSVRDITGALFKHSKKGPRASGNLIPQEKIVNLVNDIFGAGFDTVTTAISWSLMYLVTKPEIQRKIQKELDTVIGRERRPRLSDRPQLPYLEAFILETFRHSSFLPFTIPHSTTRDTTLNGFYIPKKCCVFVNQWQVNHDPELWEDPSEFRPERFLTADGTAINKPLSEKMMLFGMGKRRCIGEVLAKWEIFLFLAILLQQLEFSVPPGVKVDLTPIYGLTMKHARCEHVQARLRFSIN
# Outline: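 Human CYP1A2 (20nM) demethylated Luciferin-ME at its Km (100uM) in 100mM KPO4. After 10 min compound preincubation, NADPH regeneration ran the reaction 60 min at room temperature. Luciferin was read by luminescence, normalized to 57 uM furafylline.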
# [6] = NFAT Signaling Pathway (AID 444); conditions: Jurkat NFAT-bla M1, carbachol, beta-lactamase ratio, 5 h; at 7.69 µM (top of the series) unless noted;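 also: carbachol stimulus at about its EC50 of 1 µM final; % is scaled to controls: 0 for no effect and ±100 for the full control effect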
# Outline: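 Jurkat cells carrying an NFAT-driven β-lactamase reporter and co-transfected muscarinic M1 receptor were treated with compound plus carbachol (1 uM final, an EC50 level) for 5 h at 37 °C. CCF4 loading followed for 1 h at RT; 460/530 nm ratio gave %activity.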
# [7] = Stat Signaling Pathway (AID 446); conditions: ME-180 SIE beta-lactamase reporter, IL-6 stimulated, 5 h; at 7.69 µM (top of the series) unless noted;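 also: ME-180 cervical cancer cells given 40 pM IL-6 alongside compound; SIE-controlled beta-lactamase reporter measured as 460/530 nm FRET emission ratio; % is scaled to controls: 0 for no effect and ±100 for the full control effect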
# Outline: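 ME-180 SIE-bla cells; overnight plating; cpd + IL-6 40 pM, 5 h, 37 C; LiveBLAzer 2.5 h RT; 460/530 nm emission ratio. Normalized to 300 pM IL-6 and 125 nM JAK inhibitor controls.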
# [8] = target: Glucocorticoid receptor (Homo sapiens) (UniProt P04150); test: GR-GFP Redistribution (AID 450;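 active = compounds whose dose series gives a full or clear partial fitted curve of increased nuclear translocation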; also: potency is read from the fitted curve at half-maximal effect); conditions: U2OS GR-GFP nuclear translocation, laser cytometry, 2 h
# Sequence of Glucocorticoid receptor (Homo sapiens) (P04150 whole entry, looked up, the tested form may be a part): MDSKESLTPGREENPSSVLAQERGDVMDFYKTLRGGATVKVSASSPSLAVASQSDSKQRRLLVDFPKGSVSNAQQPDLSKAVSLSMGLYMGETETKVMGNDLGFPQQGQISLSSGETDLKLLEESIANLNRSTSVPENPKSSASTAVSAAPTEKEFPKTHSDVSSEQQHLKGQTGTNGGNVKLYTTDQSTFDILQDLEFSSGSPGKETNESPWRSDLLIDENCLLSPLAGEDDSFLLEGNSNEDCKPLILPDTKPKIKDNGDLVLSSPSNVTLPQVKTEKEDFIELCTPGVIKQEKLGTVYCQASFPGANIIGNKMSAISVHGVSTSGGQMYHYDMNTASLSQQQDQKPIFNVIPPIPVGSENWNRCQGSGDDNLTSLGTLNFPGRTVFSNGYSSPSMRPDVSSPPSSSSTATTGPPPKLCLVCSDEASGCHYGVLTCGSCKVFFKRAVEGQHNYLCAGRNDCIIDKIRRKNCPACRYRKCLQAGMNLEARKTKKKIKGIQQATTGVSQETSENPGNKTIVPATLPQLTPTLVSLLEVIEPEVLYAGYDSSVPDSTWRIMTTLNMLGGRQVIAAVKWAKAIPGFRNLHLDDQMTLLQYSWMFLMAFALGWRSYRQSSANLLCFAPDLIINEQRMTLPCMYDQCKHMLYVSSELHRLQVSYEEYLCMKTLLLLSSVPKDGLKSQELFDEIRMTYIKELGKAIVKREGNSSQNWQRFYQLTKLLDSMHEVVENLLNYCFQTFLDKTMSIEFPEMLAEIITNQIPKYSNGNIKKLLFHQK
# [9] = target: Glucocorticoid receptor (Homo sapiens) (UniProt P04150); test: GR-EFC Redistribution (AID 451; calls by dose curve; also: potency is read from the fitted curve at half-maximal effect); conditions: CHO-K1 GR-EFC translocation, beta-gal luminescence, 2 h
# Outline: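 CHO-K1 cells stably expressing nuclear-localized β-gal enzyme acceptor and GR fused C-terminally to the enzyme donor fragment; ligand-driven nuclear translocation restores β-gal by complementation. Compounds titrated up to 46 uM final, 2 h at 37 °C; luminescence read.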
# [10] = target: Mitogen-activated protein kinase 10 (Mus musculus) (UniProt Q61831); test: JNK3 AlphaScreen Assay (AID 530); conditions: JNK3 lysate, c-Jun phosphorylation; series mostly up to 57.1 µM;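 also: kinase came from lysate of stimulated human HepG2 cells; signal reports phosphorylation of biotinylated GST-cJun 1-79 at Ser73 with 10 µM ATP; % is scaled to controls: 0 for no effect and ±100 for the full control effect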
# Outline: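 JNK3 came from HepG2 lysates pre-activated with IL-1beta and TNF-alpha and phosphorylated biotinylated GST-cJun (1-79) at 10 uM ATP, pH 7.6, room temperature. Compounds were titrated. AlphaScreen signal used anti-phospho-cJun (Ser73) antibody.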
# [11] = target: 3',5'-cyclic-AMP phosphodiesterase 4B (Homo sapiens) (UniProt Q07343); test: qHTS Assay for Inhibitors of PDE-IV (AID 607; active = well fitted activation curve with a large enough effect in the main read-out, with a control signal flat, not every such curve was filed as active; also: % of control where 0% means no effect); conditions: HEK293 ACTOne CNG channel cells, membrane potential fluorescence; series mostly up to 22.9 µM
# Sequence of 3',5'-cyclic-AMP phosphodiesterase 4B (Homo sapiens) (Q07343 whole entry, looked up): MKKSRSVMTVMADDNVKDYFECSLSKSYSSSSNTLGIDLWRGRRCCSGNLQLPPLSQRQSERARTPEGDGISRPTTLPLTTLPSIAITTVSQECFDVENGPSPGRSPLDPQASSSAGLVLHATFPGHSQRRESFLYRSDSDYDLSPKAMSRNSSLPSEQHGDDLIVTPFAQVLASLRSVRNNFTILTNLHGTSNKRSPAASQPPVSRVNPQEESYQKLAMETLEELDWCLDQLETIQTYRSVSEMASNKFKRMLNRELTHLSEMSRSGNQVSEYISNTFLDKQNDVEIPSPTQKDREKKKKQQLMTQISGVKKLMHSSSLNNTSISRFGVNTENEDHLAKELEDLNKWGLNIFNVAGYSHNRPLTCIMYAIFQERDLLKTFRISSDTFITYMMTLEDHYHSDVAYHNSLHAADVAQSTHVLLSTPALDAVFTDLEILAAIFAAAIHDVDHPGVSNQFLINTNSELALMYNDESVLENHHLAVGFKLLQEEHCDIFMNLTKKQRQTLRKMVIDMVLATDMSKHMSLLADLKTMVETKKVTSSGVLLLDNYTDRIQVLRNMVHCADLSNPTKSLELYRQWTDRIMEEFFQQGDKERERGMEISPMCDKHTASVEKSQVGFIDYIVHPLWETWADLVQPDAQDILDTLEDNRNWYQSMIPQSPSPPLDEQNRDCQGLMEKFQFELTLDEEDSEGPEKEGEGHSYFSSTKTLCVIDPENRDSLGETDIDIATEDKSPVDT
# Outline: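 ACTOne HEK293 cells carry a modified cAMP-gated CNG channel and express endogenous PDE4; plated 1000 cells/well, compounds up to 22.9 uM final. Membrane-potential dye fluorescence (ex 535/em 590) was read; parental cells received 10 uM forskolin + 100 uM RO 20-1724.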
compound,measurement,setting,value
CN(C)c1ncc2nc(-c3ccccc3)c(=O)n(C[C@H]3CCCO3)c2n1,Potency,[1],> 20 µM
COc1ccccc1CCn1c(=O)c(-c2cccc(F)c2)nc2cncnc21,Potency,[1],> 20 µM
CN(C)c1ncc2nc(-c3ccc(F)cc3)c(=O)n(Cc3cccs3)c2n1,Potency,[1],> 20 µM
same,Potency,[2],inactive
Cc1cc[c]([Sb]2[O][C@H]([C@H](O)[C@H](O)C(=O)O)[C@@H](CO)[O]2)cc1,Potency,[3],> 11.4 µM
same,"activity change, negative = inhibition",[4],0.9%
same,Potency,[5],inactive
same,"activity change, negative = inhibition",[6],-5.69%
same,"activity, negative = inhibition",[7],4.3%
same,Potency,[8],> 46 µM
same,Potency,[9],> 9.22 µM
same,"activity change, negative = inhibition",[10],0.865% [at 11.4 µM]
same,outcome,[11],inactive
C[C@@H](Cc1ccc(Cl)cc1Cl)NO,Potency,[3],> 11.4 µM
same,"activity change, negative = inhibition",[4],3.86%
same,Potency,[5],0.251 µM (active)
same,"activity change, negative = inhibition",[6],-11.6%
same,"activity, negative = inhibition",[7],-0.402%
same,Potency,[8],> 46 µM
same,Potency,[9],> 9.22 µM
same,"activity change, negative = inhibition",[10],2.58% [at 11.4 µM]
same,outcome,[11],inactive
Cc1ccccc1-c1ccc2ncnc(NCc3cccs3)c2c1,Potency,[1],> 20 µM
c1csc(CN2CCCC3(CCNCC3)C2)n1,Potency,[1],> 20 µM
same,Potency,[3],> 11.4 µM
same,"activity change, negative = inhibition",[4],10.8%
same,Potency,[5],inactive
same,"activity change, negative = inhibition",[6],-10.2%
same,"activity, negative = inhibition",[7],-5.01%
same,Potency,[9],> 46 µM
same,Potency,[10],inactive
same,outcome,[11],inactive
